Where “and” joins values, the source holds several entries; their conditions need not be identical. Equal entries are not always repeated. Over roughly 110,000 compounds, “z-score” has its median near -0.1; the highest 2% begin near 2. This excerpt belongs to a sample that is enriched for the highest values. Calls of active or inactive are those of the source.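 Rule for the calls: active = z-score in the third read window above 3 or below -3; inactive = the rest.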
Biological target: Metabotropic glutamate receptor 8 (Rattus norvegicus) (UniProt P70579)
Sequence (P70579 whole entry, looked up): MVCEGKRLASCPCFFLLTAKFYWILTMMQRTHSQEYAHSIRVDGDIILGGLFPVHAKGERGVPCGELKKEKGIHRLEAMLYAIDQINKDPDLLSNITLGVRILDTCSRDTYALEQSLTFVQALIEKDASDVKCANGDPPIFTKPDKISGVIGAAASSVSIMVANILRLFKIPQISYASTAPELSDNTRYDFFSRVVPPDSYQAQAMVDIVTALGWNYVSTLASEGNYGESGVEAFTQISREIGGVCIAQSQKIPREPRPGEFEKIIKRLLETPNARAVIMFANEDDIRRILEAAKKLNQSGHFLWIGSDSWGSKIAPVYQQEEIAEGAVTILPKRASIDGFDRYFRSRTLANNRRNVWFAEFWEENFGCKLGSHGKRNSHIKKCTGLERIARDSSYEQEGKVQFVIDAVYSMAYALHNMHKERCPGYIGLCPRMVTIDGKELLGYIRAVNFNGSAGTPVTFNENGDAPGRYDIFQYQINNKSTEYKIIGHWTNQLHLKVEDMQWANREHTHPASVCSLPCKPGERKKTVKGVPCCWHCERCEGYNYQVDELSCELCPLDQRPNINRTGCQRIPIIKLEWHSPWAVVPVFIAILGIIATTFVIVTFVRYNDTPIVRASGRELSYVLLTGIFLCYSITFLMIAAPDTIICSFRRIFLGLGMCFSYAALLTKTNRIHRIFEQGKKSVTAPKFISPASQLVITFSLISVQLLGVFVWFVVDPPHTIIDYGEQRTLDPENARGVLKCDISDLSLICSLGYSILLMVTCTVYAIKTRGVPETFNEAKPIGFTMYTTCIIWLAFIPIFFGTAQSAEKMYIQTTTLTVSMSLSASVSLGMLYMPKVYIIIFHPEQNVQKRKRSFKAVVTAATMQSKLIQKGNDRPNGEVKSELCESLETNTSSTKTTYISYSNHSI
Experiment: rat mGluR8 modulators via GIRK flux, primary screen, cell-based, thallium flux, HTS (AID 488969)
Settings: HEK293 rat mGluR8, GIRK (G protein-gated inwardly rectifying potassium channel) thallium flux, FluoZin2; at 10 µM; stronger effect = higher value; submaximal glutamate (EC20) added with thallium

Structure (SMILES)	z-score
COC(=O)c1sc(NC(=S)NC(=O)c2ccccc2)nc1C	2.47
O=C(c1cc2ccccc2c(=O)o1)N1CCCC1	0.79
CCn1c(SCC(=O)OC)nc2sc3c(c2c1=O)CCC3	-0.399
Cn1c(=O)cc(OCCCC(=O)Nc2ccccn2)c2ccccc21	-0.243
C/C(=N\NC(=O)c1cccc(C)c1)c1cccc(NC(=O)c2ccco2)c1	-0.159
Cc1ccc(-c2nnc(CSc3nc(C(C)C)nc4sc(C)c(C)c34)o2)cc1	1.42
O=[N+]([O-])c1ccc(N2CCN(S(=O)(=O)c3ccc(Cl)cc3)CC2)cc1NCC1CCCO1 (stereo not drawn)	-0.211
CCOC(=O)N1CCC(N2C(=O)c3cc(C(=O)NC4CCCCC4)ccc3C2O)CC1 (stereo not drawn)	-0.198
Cc1cccc(C)c1OCC(=O)Nc1oc(-c2ccccc2)c(-c2ccccc2)c1C#N	-0.376
CC1CCc2nn(CC(=O)NCCCN3CCOCC3)cc2C1 (stereo not drawn)	-0.0438
Cc1ccc(C2=[N+]([O-])C3(CCCCC3=O)N(O)C2(C)C)cc1 (stereo not drawn)	0.0871
CCOC(=O)C1=C(C)NC(=O)NC1c1ccc(C)o1 (stereo not drawn)	0.0551
COc1cc(NC2=Nc3cccc4cccc2c34)cc(OC)c1OC	-0.385
COC(=O)c1cc(=O)nc2sccn12	-0.417
Cc1cccc(C)c1NC(=O)C(c1cccc([N+](=O)[O-])c1)N(C)C(=O)c1ccccn1 (stereo not drawn)	-0.125
CCOC(=O)c1c(C)[nH]c(C(=O)OCCOc2ccccc2C)c1C	-0.0787
Cn1c(SCC(=O)NCc2ccc3c(c2)OCO3)nnc1-c1c[nH]c2ccccc12	-0.821
O=C(CN1CCOCC1)Nc1ccc(Oc2ccc(NC(=O)CN3CCOCC3)cc2)cc1	-0.278
COc1cc(C(=O)Nc2ccc(Oc3ncnc4sc(-c5ccccc5)cc34)cc2)cc(OC)c1OC	0.344
CCN(CC)CCNC(=O)c1c(C)n(-c2ccccc2)c2cc(Br)c(OC)cc12	2.84
O=C(CSc1nc2cc(Cl)ccc2c(=O)n1Cc1ccco1)Nc1ccc(S(=O)(=O)N2CCOCC2)cc1	2.05
CC1(Br)C2CCCC1C2S(=O)(=O)c1ccccc1 (stereo not drawn)	-0.376
O=C(NCc1ccccc1F)c1cccs1	-0.158

Structure (SMILES)	z-score
CCCn1c2c(c(O)c(C(=O)NCCCN(CC)CC)c1=O)CCCC2	0.585
Cc1csc(NC(=O)C(Cc2ccccc2)n2cccc2)n1 (stereo not drawn)	5.2 (active)
COc1ccc(CN(C(=O)c2ccco2)c2ccc(Br)cc2)cc1OC	-0.544
CCOC(=O)c1sc(NC(=O)c2ccco2)nc1-c1ccccc1	0.0322
O=C(CSc1ncn[nH]1)Nc1ccc([N+](=O)[O-])cc1Br	-0.12
N#Cc1c(NC(=S)NC(=O)c2ccccc2)sc2c1CCCC2	0.0146
CCOc1[nH]n(-c2ccc(Cl)cc2)c(=O)c1C=Nc1ccc(Cl)cc1	3.26 (active)
CC(=O)c1cccc(S(=O)(=O)NCC2CCCCC2)c1	0.0227
Cc1ccc(Nc2cc(C)nn2-c2nc(C)cc(=O)[nH]2)cc1	16.4 (active)
COc1ccc(NC(=S)Nc2cccc3cnccc23)cc1	-0.198
CCOC(=O)c1cnc(SCC(=O)Nc2nnc(CC)s2)nc1N	0.763
CC1(C)CC(=O)C(C=Nc2ccccc2Sc2ccccc2)=C(O)C1	-0.747
COc1cccc(C2C3=C(CC(C)(C)CC3=O)Nc3cc4c(cc32)OCO4)c1 (stereo not drawn)	2.12
O=C(CSc1nnc(-c2ccc(OC(F)F)cc2)o1)NC(=O)NCc1ccco1	-0.253
Cn1c(N2CCOCC2)nc2c1c(=O)n(Cc1ccc(Cl)cc1)c(=O)n2C	-0.42
Oc1cccc(NC(=S)Nc2ccc(SC(F)F)cc2)c1	2.92
COc1ccc(/C=C/C(=O)c2cc(Br)ccc(=O)c2O)cc1	3.14 (active)
COC(=O)C(NC(=O)c1ccco1)(Nc1cc(C)ccn1)C(F)(F)F (stereo not drawn)	0.329
O=C(NCc1cccs1)C1CCN(S(=O)(=O)c2cccs2)CC1	-0.232
CCOC(=O)Nc1nnc(-c2ccc(OC)cc2)s1	0.0823
Fc1ccc2nc(Nc3nc4c(F)cc(F)cc4s3)sc2c1	6.16 (active)
CSCCC(NC(=O)c1ccccc1)C(=O)NC1CC1 (stereo not drawn)	0.177
Cn1c(C(=O)NCCCN2CCN(c3ccccc3F)CC2)cc2c(=O)n(C)c3ccccc3c21	2.46

Structure (SMILES)	z-score
Cc1ccc(S(=O)(=O)c2c(C)cc(C)nc2Cl)cc1	-0.0793
CC(C)COP(=O)(c1ccc(N(C)C)cc1)C(Nc1ccccc1)c1ccccc1 (stereo not drawn)	-0.803
COc1ccc2nc(SCc3cnc(C)nc3N)[nH]c2c1	0.0366
Cn1c(SCc2nc(-c3ccc(Cl)cc3)no2)nnc1-c1ccco1	0.0893
CC(C)(C)NCCOc1ccc(Br)cc1	-0.0295
Cc1occc1C(=O)OCC(=O)Nc1ccc(F)cc1	0.794
CCn1c(-c2cc(-c3cc(OC)ccc3OC)nc3ccccc23)n[nH]c1=S	0.132
Cc1c(C(=O)OCC(=O)N2CC(C)OC(C)C2)oc2ccc(Br)cc12 (stereo not drawn)	-0.32
NC(=O)C(Cc1ccccc1)NS(=O)(=O)c1ccc(N2CCCC2=O)cc1 (stereo not drawn)	0.443
O=C(Nc1ccc(N2CCOCC2)cc1)C1CCCN(S(=O)(=O)c2ccccc2)C1 (stereo not drawn)	0.446
COc1cccc(NC(=O)C2CCN(Cc3cnn(-c4ccccc4)c3-n3cccc3)CC2)c1	-0.463
O=C(CCCCCn1c(=S)[nH]c2ccccc2c1=O)N1CCOCC1	-0.155
Cc1ccc(NC(=S)NNc2ncc(C(F)(F)F)cc2Cl)cc1	2.19
CC(C)n1c(O)c(N=Nc2ccc(Cl)nn2)c2ccccc21	3.42 (active)
COC(=O)C1=NN(C(=O)c2ccccc2)C(C)(O)C1 (stereo not drawn)	0.19
CCOC(=O)C1(C)NC(c2ccco2)C2C(=O)N(c3ccc(C)cc3)C(=O)C21 (stereo not drawn)	0.153
O=[N+]([O-])c1cccc(C(=Nc2ccc(Cl)cc2)NO)c1	-0.259
Cc1cc(Br)ccc1NC(=S)Nc1cccc([N+](=O)[O-])c1	0.848
O=C(CN=C1NC(=O)C(c2ccccc2)(c2ccccc2)N1)NCc1ccc(F)cc1	-0.114
COc1ccc(OCC(=O)NNC(=O)c2cccs2)cc1	0.919
OC(COCCC12CC3CC(CC(C3)C1)C2)CN1CCCCC1 (stereo not drawn)	-0.152
CCOc1ccccc1C(=O)N(Cc1ccco1)C1CCS(=O)(=O)C1 (stereo not drawn)	0.0514
O=C(O)c1ccc(F)c(S(=O)(=O)Nc2ccccc2Cl)c1	-0.11

Structure (SMILES)	z-score
COc1ccc(N2CCN(C(=O)c3cn(C4CCCC4)c(=O)c4c3c3ccccc3n4C)CC2)cc1	-0.454
Cn1ncc2c(NCc3ccccc3)ncnc21	-0.129
Clc1ccc(-c2nnc(NC3=NCCCCC3)o2)cc1	0.0658
CCOC(=O)CN1NC2(CCC(C)CC2)NC1=S (stereo not drawn)	-0.408
CN(CC(=O)NCCN1CCN(c2ccccc2)CC1)S(=O)(=O)c1ccc2c(c1)CCC(=O)N2	0.291
CC(C)(C)c1ccc(-c2cc(N)n[nH]2)cc1	0.498
Brc1ccc(-c2nc(-c3cccnc3)no2)o1	-0.481
CC(C)CNC(=S)NC(=O)c1ccccc1Cl	8.99 (active)
O=C(NNC1=NCCCCC1)c1ccccc1	-0.78
CC(=C/c1ccc(C(C)C)cc1)/C=N/NC(=O)c1ccncc1	2.21
CCN(CC)c1ccc2cc(-c3nnc(-c4ccccc4)o3)c(=O)oc2c1	2.42
COCCNc1ncnc2c1cnn2-c1ccc(Cl)cc1	0.0016
CCOc1ccccc1-c1nc(-c2ccncc2)no1	0.0712
CCOC(=O)c1c(-c2ccccc2)nnn1-c1nc(OC)nc(N2CCOCC2)n1	-0.476
COc1ccc(-c2nnc(NC(=O)c3ccc(S(=O)(=O)N4COCC4(C)C)cc3)o2)cc1	1.22
Cc1cccc(C)c1NC(=O)CSc1nc(COc2ccccc2)nc2ccccc12	0.755
COC(=O)CSc1cnc2ccccc2n1	0.141
Cc1cc(Cl)ccc1OC(C)C(=O)Nc1ccc([N+](=O)[O-])cn1 (stereo not drawn)	2.07
O=C(NCc1ccco1)c1cnn2c(C(F)(F)F)cc(-c3ccccc3)nc12	-0.67
Cc1cccc(CSc2cccc3cccnc23)c1	8.5 (active)
O=[N+]([O-])c1cc(/C=N/Nc2nc(N3CCOCC3)nc(N3CCOCC3)n2)ccc1Cl	-0.222
C/C(=N\NC(=O)CNc1cccc(C)c1)c1ccc(Br)s1	0.0989
O=C(Nc1cccc(Oc2ccc3c(c2)C(=O)NC3=O)c1)c1cccs1	0.83

Structure (SMILES)	z-score
CC1(C)CC2CC(C)(CN2C(=O)NC(=O)c2ccccc2)C1 (stereo not drawn)	-0.259
NC(=O)SCC(=O)Nc1ccc(Cl)cc1	5.18 (active)
COC(=O)c1ccc(C2C(Oc3ccc(OC)cc3)C(=O)N2CCc2ccc(OC)c(OC)c2)cc1 (stereo not drawn)	-0.234
CCc1cccc(C)c1NC(=O)CCCC(=O)O	0.0858
O=C(NC(=S)Nc1ccc(N2CCOCC2)c(Cl)c1)c1cncc(Br)c1	7.69 (active)
O=CN1CCN(C(C(=O)NC2CCCC2)c2ccc(Cl)cc2)CC1 (stereo not drawn)	0.0147
O=C(NC(=S)NC1CC1)c1cccnc1	0.798
CC(=O)c1cnn(-c2nc3c(C)cccc3s2)c1C	-0.111
CN(C)c1ccnc(Oc2ccc(C(C)(C)C)cc2)c1C#N	-0.212
CCC1(C)OCC(Cn2c3ccccc3c3ccccc32)O1 (stereo not drawn)	3.89 (active)
O=C(O)CSc1cccc2cccnc12	-0.347 and 0.372
Cc1ccc(OCCCN(C)C)c(Br)c1	1.17
O=C(NNC(=O)C1COc2ccccc2O1)c1ccccc1 (stereo not drawn)	0.0265
O=C1C(=Cc2cccn2-c2ccc(O)cc2)C(=O)c2ccccc21	-0.204
Cc1ccc(NC(=O)CN(C)S(=O)(=O)c2cnc[nH]2)cc1C	2.45
COc1ccc2nc(SCC(=O)O)nc(C)c2c1	-0.216
Cc1ccc(C(=O)NNC(=S)NC(=O)c2ccc(Cl)cc2)cc1	7.64 (active)
O=C(CNC(=S)NC(=O)c1ccco1)c1ccccc1	6.42 (active)
CC(C)(C)c1ccc(C(=O)NCC(=O)OCC(=O)Nc2ccc3c(c2)OCCO3)cc1	0.131
CCn1c2ccccc2c2cc(/C=N/n3cn[nH]c3=S)ccc21	11.5 (active)
O=C(CNc1ccccc1)N/N=C/c1ccc([N+](=O)[O-])o1	-0.389

From PubChem BioAssay AID488969 (Vanderbilt High Throughput Screening Facility, 2010)
